The structures appear in SMILES notation. The source made the active and inactive calls.

The first experiment relates to XIP peptide (Xip251-270) binding. Kind of experiment: XIP fragment 251-270 binding compounds – biochemical, small-molecule microarray, fluorescence 635/667 nm, 0.1 µg/mL protein, primary screen (AID 1182). The note with it: fluorescent protein binding, 635 nm, higher = more signal, called active from +8 up or from −8 down.
Consider `COc1cccc(C)c1NC(=O)O[C@H]1[C@H](OC(=O)Nc2ccccc2)[C@@H](OC(=O)Nc2ccccc2)[C@@H](OC)O[C@@H]1CO`, for which the composite z-score was 1.3 (inactive).
Still for that read-out and setting: in the case of `[N-]=[N+]=NCc1ccccc1C[C@@]1(C(=O)NCCN2CCOCC2)N=C(c2ccc(OCCCO)cc2)O[C@@H]1c1ccccc1` it was 0.682 (inactive); in that of `C=CC[C@H](O)c1ccc(O)c(F)c1`, -0.51 (inactive); in that of `Cc1ccc(S(=O)(=O)N2[C@@H](c3ccccc3)C(C(=O)O)=CC[C@H]2c2ccc(F)cc2)cc1`, -0.311 (inactive).
For the compound `C=CCNC(=O)[C@H]1[C@@H]2C(=O)O[C@@H](c3ccccc3)[C@@H](c3ccccc3)N2[C@@H](c2ccc(O)cc2)[C@]12C(=O)N(C(=O)OCCOC)c1ccc(C#Cc3ccc(OC)cc3)cc12`, the composite z-score was -0.184 (inactive).
With `CC(C)(C)OC(=O)CC[C@]1(C(=O)N2CCOCC2)COC(c2ccc(OCCCO)cc2)=N1`, the composite z-score was -0.199 (inactive).
Consider `C=CCNC(=O)[C@@H]1[C@H]2C(=O)O[C@H](c3ccccc3)[C@H](c3ccccc3)N2[C@H](c2ccc(O)cc2)[C@@]12C(=O)Nc1ccc(C#CC3=CCCCC3)cc12`, for which the composite z-score is 1.79 (inactive).
Same read-out and setting: in the case of `CCOC(=O)C[C@H]1[C@H](OC(=O)Cc2ccc3c(c2)OCO3)[C@@H](NC(=O)CC(C)C)c2cc(OCCCO)ccc2N1C(=O)c1ccc2ccccc2n1` it was 0.216 (inactive); in that of `COc1cc2c(cc1OC)CN(C(=O)[C@@H]1[C@H]3C(=O)O[C@H](c4ccccc4)[C@H](c4ccccc4)N3[C@H](c3ccc(O)cc3)[C@@]13C(=O)Nc1ccc(C#CC4=CCCCC4)cc13)CC2`, 0.715 (inactive).
Still for that read-out and setting: in the case of `CCOC(=O)C1=CCC(c2ccncc2)N(S(=O)(=O)c2ccc(C)cc2)C1` (configuration not stated) it was 0.373 (inactive).
Regarding `C=CCC(OC(C)=O)[C@@H]1[C@@H](N(Cc2cccc3ccccc23)C(=O)c2ccc(C)cc2)c2cc(OCCCO)ccc2N1C(=O)Cc1ccc2ccccc2c1` (some centres not stated), the composite z-score was -0.929 (inactive).
As to `COc1ccc(NN2C(C(O)c3ccc(F)cc3)C=CC3C(=O)N(C4CCCCC4)C(=O)C32)cc1` (configuration not stated), the composite z-score is 0.331 (inactive).
Still for that read-out and setting: then `CCCCCN1CC=CC23O[C@@H]4/C=C\CCCOC(=O)C4[C@H]2C(=O)N(CCO)[C@@H]3C1=O` (some centres not stated), with -0.0751 (inactive); and `O=C1NC(=O)C2C1C=CC(C(O)c1ccc(F)cc1)N2Nc1ccc(Cl)cc1Cl` (configuration not stated), with -0.138 (inactive); and `COC(=O)[C@@]1(Cc2ccc(F)cc2)[C@H]2c3cc(C(=O)N4CCCC4)n(Cc4ccc(C(F)(F)F)nc4)c3C[C@H]2CN1C(=O)c1ccccc1`, with 0.216 (inactive).
With `CC[C@@H](O[Si](C#C[Si](C(C)C)(C(C)C)C(C)C)(C(C)C)C(C)C)c1cn([C@H](CO)Cc2ccccc2)nn1`, the composite z-score was -0.0433 (inactive).
The same measure, in the same setting: in the case of `[N-]=[N+]=NCc1ccccc1C[C@]1(C(=O)N2CCCCC2)COC(c2ccc(OCCCO)cc2)=N1` it was -0.061 (inactive).
In the case of `C=C(C(=O)CC[C@H](OC(=O)c1ccccc1-c1ccccc1C(=O)O)c1ccc(OCCO)cc1)C(C)C`, the composite z-score was 0.0052 (inactive).
Same read-out and setting: then `COCCOC(=O)N1C(=O)[C@@]2(c3cc(C#CCCO)ccc31)[C@H](c1ccc(O)cc1)N1[C@H](c3ccccc3)[C@H](c3ccccc3)OC(=O)[C@H]1[C@@H]2C(=O)NC[C@H](O)c1ccccc1`, with 0.395 (inactive); and `CCCCC(=C=CC[C@@H](O)c1ccccc1OCCO)C[C@@H](O)c1ccccn1`, with 0.161 (inactive).
As to `COC(=O)[C@]1(Cc2ccccc2CN=[N+]=[N-])N=C(c2ccc(OCCCO)cc2)O[C@@H]1c1ccccc1N=[N+]=[N-]`, the composite z-score was 0.0771 (inactive).
For the compound `O=C1O[C@H](c2ccccc2)[C@H](c2ccccc2)N2[C@H]1[C@@H](C(=O)O)[C@]1(C(=O)Nc3ccccc31)[C@H]2c1ccc(OCCO)cc1`, the composite z-score is 1.13 (inactive).
On the same count and under the same terms, then `CC(C)C[C@@H]1NC(=O)[C@H]2C[C@@H](C(=O)O)[C@@H](c3cccc(OCCO)c3)N2C1=O`, with 0.693 (inactive); and `O=C1C[C@@](C(=O)NCC(F)(F)F)(c2ccc([N+](=O)[O-])cc2)[C@@H](c2ccc(CO)cc2I)N1CC12CC3CC(CC(C3)C1)C2`, with 2.08 (inactive); and `CCCC=C(CCC)[C@@H](NC(=O)c1ccc(C(=O)OC)cc1)c1ccc(C(=O)OC)cc1`, with -0.0958 (inactive).
Still for that read-out and setting: then `CC1(C)OB(/C=C\CC(OC(=O)c2ccncc2)c2ccccc2)OC1(C)C` (configuration not stated), with 0.258 (inactive).

The subject of the next experiment is XIP peptide (Xip251-270). Kind of experiment: compounds binding XIP fragment 251-270 – biochemical, small-molecule microarray, fluorescence 635/667 nm, 0.5 µg/mL protein, primary screen (AID 1183). The note with it: fluorescence 635 nm, higher = more signal.
In the case of `C=C(C(=O)CC[C@@H](OC(=O)c1ccccc1-c1ccccc1C(=O)O)c1ccc(OCCO)cc1)C(C)C`, the composite z-score is 0.568.
For the compound `O=C(c1ccccc1)N1Cc2ccccc2C[C@@]2(N=C(c3ccc(OCCCO)cc3)O[C@H]2c2ccccc2)C1=O`, the composite z-score is 0.814.
With `CC(C)C[C@@H]1NC(=O)[C@@H]2C[C@H](C(=O)NCCCCCNC(=O)CS)[C@H](c3ccc(O)cc3)N2C1=O`, the composite z-score turned out to be 0.56.
In the case of `COC(=O)c1ccc(OC)c(/C=C\CC(OC(=O)c2ccncc2)c2ccccc2)c1` (configuration not stated), the composite z-score worked out at 0.146.
Consider `COC(=O)C(CC#Cc1ccc2c(c1)[C@]1(C(=O)N2)[C@H](C(N)=O)[C@H]2C(=O)O[C@H](c3ccccc3)[C@H](c3ccccc3)N2[C@@H]1c1ccccc1OCCO)C(=O)OC`, for which the composite z-score came to 0.817.
For `C=CCNC(=O)[C@H]1[C@@H]2C(=O)O[C@@H](c3ccccc3)[C@@H](c3ccccc3)N2[C@@H](c2ccc(O)cc2)[C@]12C(=O)Nc1ccc(C#CCC(C(=O)OC)C(=O)OC)cc12`, the composite z-score came out at 0.764.
As to `C#CCN(C(=O)OC(C)(C)C)[C@H](CO)c1ccccc1`, the composite z-score is -0.182.
Same read-out and setting: then `COCCCNC(=O)[C@@]1(Cc2ccccc2I)c2ccccc2C(=O)N(C2CCCCC2)[C@H]1c1ccc(CO)cc1`, with 0.744.
Still for that read-out and setting: in the case of `COC(=O)[C@@]1(Cc2ccc(F)cc2)[C@H]2c3cc(C(=O)N4CCCC4)n(CCSCCO)c3C[C@H]2CN1C(=O)c1ccccc1` it was -0.279; in that of `COC(=O)[C@]1(Cc2ccccc2N=[N+]=[N-])N=C(c2ccc(OCCCO)cc2)O[C@@H]1c1ccccc1CN=[N+]=[N-]`, 0.729.
The same measure, in the same setting: then `COc1cccc(C)c1NC(=O)O[C@H]1[C@H](OC(=O)Nc2ccccc2)[C@@H](OC(=O)Nc2ccccc2)[C@@H](OC)O[C@@H]1CO`, with 0.912; and `[N-]=[N+]=NCc1ccccc1C[C@@]1(C(=O)NCCN2CCOCC2)N=C(c2ccc(OCCCO)cc2)O[C@@H]1c1ccccc1`, with 0.629; and `C=CC[C@H](O)c1ccc(O)c(F)c1`, with 0.0085.
Take `Cc1ccc(S(=O)(=O)N2[C@@H](c3ccccc3)C(C(=O)O)=CC[C@H]2c2ccc(F)cc2)cc1`: the composite z-score is -0.0114.
Still for that read-out and setting: in the case of `C=CCNC(=O)[C@H]1[C@@H]2C(=O)O[C@@H](c3ccccc3)[C@@H](c3ccccc3)N2[C@@H](c2ccc(O)cc2)[C@]12C(=O)N(C(=O)OCCOC)c1ccc(C#Cc3ccc(OC)cc3)cc12` it was 0.625.
With `CC(C)(C)OC(=O)CC[C@]1(C(=O)N2CCOCC2)COC(c2ccc(OCCCO)cc2)=N1`, the composite z-score was determined as 0.0906.
The same measure, in the same setting: in the case of `C=CCNC(=O)[C@@H]1[C@H]2C(=O)O[C@H](c3ccccc3)[C@H](c3ccccc3)N2[C@H](c2ccc(O)cc2)[C@@]12C(=O)Nc1ccc(C#CC3=CCCCC3)cc12` it was 0.716; in that of `CCOC(=O)C[C@H]1[C@H](OC(=O)Cc2ccc3c(c2)OCO3)[C@@H](NC(=O)CC(C)C)c2cc(OCCCO)ccc2N1C(=O)c1ccc2ccccc2n1`, 0.784.
Still for that read-out and setting: then `COc1cc2c(cc1OC)CN(C(=O)[C@@H]1[C@H]3C(=O)O[C@H](c4ccccc4)[C@H](c4ccccc4)N3[C@H](c3ccc(O)cc3)[C@@]13C(=O)Nc1ccc(C#CC4=CCCCC4)cc13)CC2`, with 0.535; and `CCOC(=O)C1=CCC(c2ccncc2)N(S(=O)(=O)c2ccc(C)cc2)C1` (configuration not stated), with 0.835.
Same read-out and setting: then `C=CCC(OC(C)=O)[C@@H]1[C@@H](N(Cc2cccc3ccccc23)C(=O)c2ccc(C)cc2)c2cc(OCCCO)ccc2N1C(=O)Cc1ccc2ccccc2c1` (some centres not stated), with 0.0814.
Consider `COc1ccc(NN2C(C(O)c3ccc(F)cc3)C=CC3C(=O)N(C4CCCCC4)C(=O)C32)cc1` (configuration not stated), for which the composite z-score was 0.878.
`CCCCCN1CC=CC23O[C@@H]4/C=C\CCCOC(=O)C4[C@H]2C(=O)N(CCO)[C@@H]3C1=O` (some centres not stated): the composite z-score was 0.663.
As for `O=C1NC(=O)C2C1C=CC(C(O)c1ccc(F)cc1)N2Nc1ccc(Cl)cc1Cl` (configuration not stated), the composite z-score was -0.258.
On the same count and under the same terms, then `COC(=O)[C@@]1(Cc2ccc(F)cc2)[C@H]2c3cc(C(=O)N4CCCC4)n(Cc4ccc(C(F)(F)F)nc4)c3C[C@H]2CN1C(=O)c1ccccc1`, with 0.602.
On the same count and under the same terms, then `CC[C@@H](O[Si](C#C[Si](C(C)C)(C(C)C)C(C)C)(C(C)C)C(C)C)c1cn([C@H](CO)Cc2ccccc2)nn1`, with 0.411; and `[N-]=[N+]=NCc1ccccc1C[C@]1(C(=O)N2CCCCC2)COC(c2ccc(OCCCO)cc2)=N1`, with 0.652.
Regarding `C=C(C(=O)CC[C@H](OC(=O)c1ccccc1-c1ccccc1C(=O)O)c1ccc(OCCO)cc1)C(C)C`, the composite z-score came to 0.569.
For the compound `COCCOC(=O)N1C(=O)[C@@]2(c3cc(C#CCCO)ccc31)[C@H](c1ccc(O)cc1)N1[C@H](c3ccccc3)[C@H](c3ccccc3)OC(=O)[C@H]1[C@@H]2C(=O)NC[C@H](O)c1ccccc1`, the composite z-score came out at 0.859.
For `CCCCC(=C=CC[C@@H](O)c1ccccc1OCCO)C[C@@H](O)c1ccccn1`, the composite z-score was determined as 0.338.
Still for that read-out and setting: in the case of `COC(=O)[C@]1(Cc2ccccc2CN=[N+]=[N-])N=C(c2ccc(OCCCO)cc2)O[C@@H]1c1ccccc1N=[N+]=[N-]` it was 0.724; in that of `O=C1O[C@H](c2ccccc2)[C@H](c2ccccc2)N2[C@H]1[C@@H](C(=O)O)[C@]1(C(=O)Nc3ccccc31)[C@H]2c1ccc(OCCO)cc1`, 0.711.
Turning to `CC(C)C[C@@H]1NC(=O)[C@H]2C[C@@H](C(=O)O)[C@@H](c3cccc(OCCO)c3)N2C1=O`, the composite z-score amounted to 0.737.
The same measure, in the same setting: in the case of `O=C1C[C@@](C(=O)NCC(F)(F)F)(c2ccc([N+](=O)[O-])cc2)[C@@H](c2ccc(CO)cc2I)N1CC12CC3CC(CC(C3)C1)C2` it was 0.797.
On the same count and under the same terms, in the case of `CCCC=C(CCC)[C@@H](NC(=O)c1ccc(C(=O)OC)cc1)c1ccc(C(=O)OC)cc1` it was -0.345; in that of `CC1(C)OB(/C=C\CC(OC(=O)c2ccncc2)c2ccccc2)OC1(C)C` (configuration not stated), 0.478.

These data come from PubChem BioAssay.
